The values that follow come from PubChem BioAssay (NCI).

This is part of a sample that, as a whole, favours compounds with a hit. Of some 83,000 tested, about 20% had one in any assay.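 Testing used 96-well plates and a 48-hour single-concentration exposure. Example: -40 means 40% of the starting cells died.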 Values without a mark were called inactive. Calls of active or inactive are those of the source. The calls were made as follows: active = growth percent below 10; inactive = the rest.

Some test systems named below: K-562 leukemia; MALME-3M melanoma; MDA-MB-231 breast; RXF 393 renal; SF-268 CNS; SF-295 CNS; SF-539 CNS; UACC-257 melanoma; M14 melanoma; HCT-15 colon; HT29 colon; SNB-75 CNS; SNB-19 CNS; U251 CNS; PC-3 prostate; SK-MEL-5 melanoma; UACC-62 melanoma; SK-MEL-28 melanoma; SK-MEL-2 melanoma; LOX IMVI melanoma.
Common to all, as to test: NCI-60 one-dose screen, 48 h (100 = growth as untreated, 0 = no growth, -100 = all killed)
Common to all, as to conditions: 10 µM unless noted

With `COc1ccc([C@@H]2c3[nH]c4ccccc4c3CC3C(=O)N(C4CCN(Cc5c(F)cccc5F)CC4)CC(=O)N32)c(OC)c1` (some centres not stated), the growth in the assay on K-562 leukemia is 62.2% [5.26 µM]; in the assay on MALME-3M melanoma, 68% [5.26 µM]; in the assay on MDA-MB-231 breast, 62.3% [5.26 µM]; in the assay on RXF 393 renal it was 56.4% [5.26 µM]; in the assay on SF-268 CNS, 55% [5.26 µM]; in the assay on SF-295 CNS, 67.1% [5.26 µM]. In addition, the growth is 69.8% [5.26 µM] in the assay on SF-539 CNS; 77.4% [5.26 µM] with UACC-257 melanoma; 26.4% [5.26 µM] with M14 melanoma; 47.5% [5.26 µM] with HCT-15 colon; 44% [5.26 µM] in the assay with HT29 colon; 22.3% [5.26 µM] in the assay with SNB-75 CNS. In addition, the growth is 64.2% [5.26 µM] in the assay on SNB-19 CNS; 62% [5.26 µM] in the assay with U251 CNS; 35.2% [5.26 µM] with PC-3 prostate; -9.17% [5.26 µM] (active) in the assay on SK-MEL-5 melanoma; 78.9% [5.26 µM] in the assay on UACC-62 melanoma; 60.9% [5.26 µM] in the assay on SK-MEL-28 melanoma. For the same compound, the growth in the assay on SK-MEL-2 melanoma was 74.5% [5.26 µM].
As for `C#Cc1nc(C2=C(C)C(O)CC2)cs1` (configuration not stated), the growth with K-562 leukemia is 114%; in the assay with MALME-3M melanoma it was 109%; in the assay with MDA-MB-231 breast it was 112%; in the assay with RXF 393 renal it was 95.6%; with SF-268 CNS, 108%; with SF-295 CNS, 113%. The growth in the assay with SF-539 CNS is 108%; in the assay with UACC-257 melanoma, 102%; in the assay with M14 melanoma, 101%; in the assay with HCT-15 colon, 98.9%; with HT29 colon, 118%; in the assay on SNB-75 CNS it was 96.1%. The growth in the assay with SNB-19 CNS was 104%; in the assay on U251 CNS, 104%; in the assay on PC-3 prostate, 97.7%; in the assay on SK-MEL-5 melanoma, 101%; in the assay with UACC-62 melanoma it was 94.2%; in the assay with SK-MEL-28 melanoma, 105%. Also, the growth in the assay on SK-MEL-2 melanoma is 117%.
Regarding `N#Cc1c(-c2ccc(Cl)cc2)nc(SCc2ccc([N+](=O)[O-])cc2)nc1N1CCNCC1`, the growth with K-562 leukemia was -32.2% (active); in the assay with MALME-3M melanoma, 48.4%; in the assay on MDA-MB-231 breast, -77.7% (active); in the assay with RXF 393 renal it was -4.17% (active); in the assay with SF-268 CNS it was 35.3%; in the assay on SF-295 CNS, 78.9%. For the same compound, the growth in the assay with SF-539 CNS was -23% (active); in the assay on UACC-257 melanoma, 43.5%; with M14 melanoma it was -81% (active); in the assay with HCT-15 colon, 1.91% (active); with HT29 colon it was -71.9% (active); in the assay with SNB-75 CNS it was 28.1%. Moreover, the growth in the assay on SNB-19 CNS is 51.8%; in the assay with U251 CNS, -95.9% (active); in the assay with PC-3 prostate it was -1.75% (active); with SK-MEL-5 melanoma, 43.6%; in the assay on LOX IMVI melanoma, -61.7% (active); with SK-MEL-28 melanoma it was 8.08% (active). For the same compound, the growth with SK-MEL-2 melanoma is -2.3% (active).
In the case of `O=C1Nc2ccc(Cl)cc2/C1=C/c1ccc(OCC(=O)c2ccc(Br)cc2)cc1`, the growth in the assay on K-562 leukemia was 102%; with MALME-3M melanoma it was 84.5%; in the assay on MDA-MB-231 breast it was 76.2%; in the assay with RXF 393 renal, 114%; with SF-268 CNS it was 94%; with SF-295 CNS, 99.9%. Also, the growth in the assay on SF-539 CNS was 102%; in the assay with UACC-257 melanoma, 100%; in the assay with M14 melanoma, 95.6%; with HCT-15 colon, 99.2%; in the assay with HT29 colon, 103%; with SNB-75 CNS it was 75.7%. Also, the growth in the assay on SNB-19 CNS was 89.7%; in the assay on U251 CNS, 98.3%; in the assay with PC-3 prostate, 81.8%; in the assay on SK-MEL-5 melanoma, 96.9%; with LOX IMVI melanoma, 108%; in the assay with SK-MEL-28 melanoma, 99.3%. Also, the growth in the assay with SK-MEL-2 melanoma was 113%.
As to `COc1ccc(C(=O)/C=C/c2ccc(Oc3nc(NCCO)nc(N4CCOCC4)n3)c(OC)c2)cc1`, the growth was 6.9% (active) in the assay on K-562 leukemia; 84.7% with MALME-3M melanoma; 85.3% in the assay with MDA-MB-231 breast; 108% with RXF 393 renal; 85.5% in the assay on SF-268 CNS; 104% in the assay with SF-295 CNS. In addition, the growth is 82.5% in the assay with SF-539 CNS; 89.9% in the assay with UACC-257 melanoma; 86.8% in the assay on M14 melanoma; 36.2% in the assay with HCT-15 colon; 35% with HT29 colon; 89.6% in the assay with SNB-75 CNS. Moreover, the growth in the assay on SNB-19 CNS was 69.3%; with U251 CNS it was 43.1%; in the assay with PC-3 prostate, 80%; in the assay with SK-MEL-5 melanoma, 95.2%; in the assay with UACC-62 melanoma it was 70.3%; with SK-MEL-28 melanoma it was 97.3%. Besides, in the assay with SK-MEL-2 melanoma, the growth was 101%.
In the case of `Clc1ccc2oc3c(OCCCn4ccnc4)c4ccccc4nc3c2c1`, the growth is 45.2% with K-562 leukemia; 97.9% in the assay with MALME-3M melanoma; 65.7% with MDA-MB-231 breast; 57.9% in the assay on RXF 393 renal; 67.7% in the assay with SF-268 CNS; 54% in the assay with SF-295 CNS. Further, the growth is 65.1% in the assay on SF-539 CNS; 96.4% in the assay with UACC-257 melanoma; 93.6% with M14 melanoma; 40.4% in the assay on HCT-15 colon; 36.7% in the assay with HT29 colon; 68.5% in the assay on SNB-75 CNS. Moreover, the growth in the assay with SNB-19 CNS was 73.5%; with U251 CNS, 61.6%; in the assay with PC-3 prostate it was 68.9%; in the assay on SK-MEL-5 melanoma, 92.8%; in the assay with LOX IMVI melanoma it was 42.8%; in the assay on SK-MEL-28 melanoma, 89.8%. Further, the growth with SK-MEL-2 melanoma was 112%.
With `Nc1cc(-c2c[nH]c3ccccc23)nc2cc(-c3c[nH]c4ccccc34)nn12`, the growth in the assay on K-562 leukemia was 4.17% (active); in the assay with MALME-3M melanoma, 64.5%; with MDA-MB-231 breast, 48.2%; in the assay with RXF 393 renal it was 38.2%; in the assay on SF-268 CNS, 75.2%; in the assay on SF-295 CNS it was 34.8%. The growth is 32.4% in the assay on SF-539 CNS; 70.2% in the assay with UACC-257 melanoma; 29.3% with M14 melanoma; 6.35% (active) in the assay with HCT-15 colon; 9.63% (active) in the assay on HT29 colon; 82.5% in the assay on SNB-75 CNS. The growth with SNB-19 CNS is 86.2%; with U251 CNS it was 29.7%; in the assay on PC-3 prostate it was 60.6%; with SK-MEL-5 melanoma it was 45.6%; in the assay with LOX IMVI melanoma, -25.2% (active); in the assay with SK-MEL-28 melanoma, 59.6%. Besides, in the assay on SK-MEL-2 melanoma, the growth was 96%.
`Nc1c(C(=O)Nc2ccc(C(F)(F)F)cc2)sc2nc(-c3cnccn3)cc(-c3cccs3)c12`: the growth in the assay with K-562 leukemia is 35.5%; with MALME-3M melanoma it was 89%; in the assay with MDA-MB-231 breast, 66.2%; in the assay with RXF 393 renal, 25.5%; in the assay on SF-268 CNS it was 78.6%; in the assay with SF-295 CNS it was 78.7%. Also, the growth in the assay on SF-539 CNS was -54.1% (active); with UACC-257 melanoma, 95.8%; in the assay on M14 melanoma, 49.4%; in the assay with HCT-15 colon, 78.6%; in the assay on HT29 colon, 95%; in the assay with SNB-75 CNS, 34.2%. The growth is 52.2% in the assay with SNB-19 CNS; 79.5% in the assay with U251 CNS; 42.2% in the assay on PC-3 prostate; 90.1% with SK-MEL-5 melanoma; 84.6% in the assay on UACC-62 melanoma; 89.8% in the assay with SK-MEL-28 melanoma. In addition, the growth in the assay on SK-MEL-2 melanoma is 101%.
